The list is not random: actives were taken first. Their share in the collection is about 12%.
TDP1 inh: TDP1 (human) enzyme inhibition. recombinant TDP1, AlphaScreen DNA substrate cleavage. Potency, µM (titrated, usually from 130 µM), inactives show at the top dose activity change, negative = inhibition, actives largely listed as inhibitors. 0.28% of 350,000 active; note: % is set by controls: 0 for no effect and ±100 for the full control effect; nearly all actives have a fitted effect of over 40% in size
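Compounds were preincubated with Tdp1 (1 nM final) for 15 min at room temperature before substrate (15 nM final) started a 5 min reaction; beads (10 ug/ml final) were then added for 10 min before AlphaScreen detection.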
BAZ2B block: BAZ2B (human) inhibition. AlphaScreen BAZ2B-H3K14Ac peptide displacement. Potency, µM (top dose mostly 114 µM), inactives show at the top dose activity change, negative = inhibition, hits mostly inhibitors. 4.4% of 360,000 active. Q9UIF8; note: % is set by controls: 0 for no effect and ±100 for the full control effect; nearly all actives have a fitted effect of over 60% in size
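Complex of BAZ2B and biotin-H3K14Ac (50 nM apiece) forms over 30 min at RT, then faces library compounds up to 110 uM for another 30 min; AlphaScreen beads added, 20 min dark incubation, luminescence read.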
Sfp inh: inhibitors of Bacillus subtilis Sfp phosphopantetheinyl transferase. AID 1490. 3.5% of 310,000 active. Biochemical Sfp PPTase activity, qHTS. Potency, µM, without a hit: largest response in the series, negative = inhibition, actives largely listed as inhibitors. Q9F4F7;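 note: the enzyme is Sfp with the accession as filed and its product quenches rhodamine fluorescence; 0% = enzyme reaction without inhibitor and -100% = no enzyme wells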
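With Hepes-Na pH 7.6 buffer containing 10 mM MgCl2, Sfp (15 nM) modified BHQ-2-YbbR (12.5 uM) using rhodamine-CoA (5 uM). Two reads 30 minutes apart at 525/598 nm yielded each well's rate.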
HP1b chromo inh: HP1-beta chromodomain-methylated histone interaction inhibition. AlphaScreen HP1-beta / biotin-H3K9me3 peptide binding. 0.56% of 390,000 active. Potency, µM (titrated, usually from 114 µM), inactives show top-dose activity change, negative = inhibition, hits mostly inhibitors. P83916; note: nearly all actives have a fitted effect of over 70% in size
Target sequence (P83916 whole entry, looked up): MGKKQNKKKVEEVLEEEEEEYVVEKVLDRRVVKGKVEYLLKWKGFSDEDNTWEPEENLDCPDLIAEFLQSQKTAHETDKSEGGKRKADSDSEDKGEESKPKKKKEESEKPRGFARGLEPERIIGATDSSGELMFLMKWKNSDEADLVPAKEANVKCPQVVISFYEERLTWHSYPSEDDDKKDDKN
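Compound inhibition of the preformed complex between 50 nM HP1-beta and 50 nM biotinylated H3K9me3 peptide was read by AlphaScreen. Buffer was PBS pH 7.4 with 0.01% Tween-20. Incubations ran 30 min at room temperature, with 10 ug/mL donor/acceptor beads.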
G9a inh: G9a (human) methyltransferase inhibition | Q96KQ7 | G9a H3K9 monomethylation, AlphaScreen, 2 h | Potency, µM (doses to about 102 µM), inactives show at the highest dose activity, negative = inhibition, most hits filed as inhibitors | 8.8% of 350,000 active | AID 504332; note: % is set by controls: 0 for no effect and ±100 for the full control effect; nearly all actives have a fitted effect of over 75% in size
Target sequence (Q96KQ7 913-1193 limits assumed): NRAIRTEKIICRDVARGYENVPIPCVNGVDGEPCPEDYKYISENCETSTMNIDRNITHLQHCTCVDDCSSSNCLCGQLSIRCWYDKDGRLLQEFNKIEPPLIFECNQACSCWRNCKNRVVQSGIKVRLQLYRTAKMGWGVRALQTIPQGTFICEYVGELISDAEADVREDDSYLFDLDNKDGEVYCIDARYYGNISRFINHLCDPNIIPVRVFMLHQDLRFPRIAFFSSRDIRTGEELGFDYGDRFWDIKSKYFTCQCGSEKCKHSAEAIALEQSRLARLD
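Using a bead-based AlphaScreen, monomethylated H3K9 product from 2 h room-temperature reactions (G9a 20 nM, peptide 500 nM, SAM 20 uM) was detected with 0.5 ug/mL rabbit anti-H3K9me1 antibody.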
JMJD2A Tudor inh: JMJD2A Tudor domain (human) inhibition; AID 504339; O75164; AlphaScreen JMJD2A-Tudor / H3K4me3 peptide binding; Potency, µM (doses to about 114 µM), inactives show top-dose activity change, negative = inhibition, most hits filed as inhibitors; 4.4% of 390,000 active; note: % is set by controls: 0 for no effect and ±100 for the full control effect; nearly all actives have a fitted effect of over 50% in size
* hit, by the source's call; ? = inconclusive; nt = no result given; [ ] = remark or other dose. Calls come from the whole dose curve; as a rule, active = well fitted curve in the direction sought with a large enough effect; inconclusive = small, poorly fitted or top-dose-only effect, or another doubt; inactive = no such curve, though single readings can be large; an effect the other way counts as inactive or inconclusive. Potency is the fitted concentration of half-maximal effect.

SMILES	TDP1 inh	BAZ2B block	Sfp inh	HP1b chromo inh	G9a inh	JMJD2A Tudor inh
CC(C)N1CCC(N2CCN(C/C=C/c3ccccc3)CC2CCO)CC1 (stereo not given)	-6.0%	-1.5%	-1.6%	14.8%	-33.4%	-17.5%
C/C(=N\Nc1ccc(F)cc1)c1ccc(N2CCOCC2)c(F)c1	nt	-19.0%	-5.8%	31.8%	28.2µM*	-24.6%
C#CCOCCOCCOCCNc1nc(N2CCN(C(=O)[C@H](Cc3cc4ccccc4[nH]3)n3cc([C@@H](N)C(C)CC)nn3)CC2)nc(N2CCN(C(=O)[C@H](Cc3cc4ccccc4[nH]3)n3cc([C@@H](N)CC(C)C)nn3)CC2)n1 (stereo not given in full)	7.7%	35.5µM*	?	nt	?	nt
Cc1nn(C)c2c1c(C(F)(F)F)cc(=O)n2CC(=O)N1CCC(C)CC1	5.8%	-13.4%	nt	0.6%	3.5%[59 µM]	-12.0%
COc1ccc(CNC(=O)CSc2nc(SC)ns2)cc1	-10.2%	-7.1%	2.1%	21.7%	44.7µM*	-13.4%
Cc1ccc(S(=O)(=O)NCCC(=O)N2CCCCCCC2)cc1C	-0.2%	-4.2%	nt	6.7%	-31.5%	-17.2%
COc1ccc(Br)cc1/C=N/N1CCN(Cc2ccccc2)CC1	7.5%	28.2µM*	6.7%	?	?	39.8µM*
Cc1cnc(CNc2ncncc2-c2ccccc2C(F)(F)F)cn1	39.8µM*	nt	70.8µM*	nt	nt	nt
CC1NC(=O)NC1CCCCCC(=O)Nc1ccc(F)cc1 (stereo not given)	7.9%	-1.4%	8.9%	?	?	0.316µM*
Cc1ccc(SCC(=O)NCC2COc3ccccc3O2)cc1 (stereo not given)	0.7%	-4.9%	nt	45.5%	4.4%[12.7 µM]	-0.7%
O=C(NCc1n[nH]c(=S)n1-c1ccc(Br)cc1)c1ccc(S(=O)(=O)N2CCCC2)cc1	4.7%	-34.5%	-1.2%	23.0%	2.51µM*	-31.8%
O=C(CSc1nccn1-c1ccccc1)NO	1.2%	?	4.1%	-3.8%	3.7%	-5.1%[11.4 µM]
CCOC(=O)CSc1nc2c([nH]c3ccccc32)c(=O)n1-c1ccc(OC)cc1	7.0%	-3.9%	nt	6.4%	3.3%[59 µM]	20µM*
CCN(CC)c1ccc(S(=O)(=O)N2CCOCC2)cc1NC(=O)C1CC1	-0.7%[56.1 µM]	-8.1%	nt	25.6%	9.1%[2.33 µM]	-4.9%
C=CCn1c(-c2ccc(OC)cc2)csc1=Nc1c(C)n(C)n(-c2ccccc2)c1=O	3.6%	?	-3.6%	-9.7%	?	?
Cc1nn(-c2ccc(N3CCOCC3)nn2)c(C)c1CCC(=O)NCc1ccc(Cl)cc1	7.1%	7.3%	nt	9.3%	47.9%[59 µM]	-14.3%
CCn1nnc(NC(=O)c2cccnc2)n1	1.9%	-30.0%	-27.9%	-18.0%	39.8µM*	-4.8%
Cc1cc(C)cc(C(=O)n2nc(C)c(S(=O)(=O)N3CCCCCC3)c2C)c1	-7.7%	8.0%	nt	66.3%[57 µM]	27.7%[59 µM]	32.6%
Cc1csc(=Nc2ccccc2)n1CCCN1CCCC1=O	2.6%	?	-12.7%	-3.1%	?	-33.3%
C#CCOCCOCCOCCNc1nc(N2CCN(C(=O)[C@H](CCCCN)n3cc([C@@H](N)CO)nn3)CC2)nc(N2CCN(C(=O)[C@H](Cc3cc4ccccc4[nH]3)n3cc([C@@H](N)CC(C)C)nn3)CC2)n1	6.4%	44.7µM*	-9.1%	nt	-22.9%[12.7 µM]	nt
COc1cccc(CCNC(=O)CCCC(=O)c2ccccc2)c1	nt	3.0%	15.7%	46.4%	0.2%[12.7 µM]	4.0%
CCCOc1ccc(Cl)cc1CN1CCOCC1	6.1%	1.5%	-8.1%	32.8%	-17.2%[59 µM]	?
Cc1cc(C)cc(SCc2noc(C(=O)NCC3CC3)c2C(=O)NCC2CC2)c1	nt	nt	nt	84.5%	nt	21.7%
COc1ccc(CCNS(=O)(=O)c2cc(-c3cc(C)no3)ccc2OC)cc1OC	7.9%	-3.2%	nt	26.7%	-16.9%[59 µM]	-6.8%
NC(=O)c1ccc(-c2nnn(CC(=O)Nc3cccc(S(=O)(=O)N4CCCC4)c3)n2)cc1	0.2%	0.9%	nt	39.0%	18.9%[12.7 µM]	-13.9%
SMILES	TDP1 inh	BAZ2B block	Sfp inh	HP1b chromo inh	G9a inh	JMJD2A Tudor inh
CC(=O)Nc1c(C)ccc2nsnc12	4.2%	-3.3%	1.1%	31.9%	10.0%[59 µM]	-7.6%
Cc1ccccc1NC(=O)C1c2cccc[n+]2CC(=O)N1Cc1ccc2c(c1)OCO2 (stereo not given)	10.5%	-20.8%	-12.4%	14.6%	11.2µM*	?
CC(C)c1nc(N(C)S(C)(=O)=O)nc(-c2ccc(F)cc2)c1/C=C/C(O)CC(O)CC(=O)O (stereo not given)	5.8%	nt	9.9%	nt	-32.8%[2.33 µM]	nt
COc1ccc(CNc2nc3c(-c4ccc(C)cc4)nnn3c3ccccc23)cc1	3.8%	-1.6%	nt	38.5%	-28.8%[59 µM]	-1.7%
Cc1cccc(NC(=O)/C(=C\c2ccc([N+](=O)[O-])o2)NC(=O)c2ccc(Cl)cc2)c1	-0.6%	50.1µM*	11.9%	?	?	35.5µM*
O=C1C2CC=CCC2C(=O)N1c1ccc(N2CCN(c3ccccn3)CC2)c([N+](=O)[O-])c1 (stereo not given)	3.4%	8.91µM*	-9.3%	2.0%	?	?
O=C(O)c1cc(N2N=C(C(F)(F)F)/C(=C/C=C/c3ccco3)C2=O)ccc1Cl	-3.0%	12.6µM*	22.4µM*	1.58µM*	2.51µM*	1µM*
O=C(c1ccc([N+](=O)[O-])cc1)N1CCSC1c1ccc(Cl)cc1 (stereo not given)	10.5%	-37.5%	11.6%	16.1%	?	-31.7%
c1ccc(-c2n[nH]c(-c3ccccn3)n2)cc1	0.0%	8.91µM*	12.0%	36.6%	?	?
CC(NC(=O)C1CCCN(S(=O)(=O)N2CCOCC2)C1)c1ccccc1 (stereo not given)	1.9%	5.1%	2.3%	24.7%	14.6%[0.0925 µM]	-6.9%
c1cc2c(cc1-c1csc(NNC3=NCCCCC3)n1)OCCO2	10.0%	35.5µM*	-95.1%	?	6.31µM*	-26.3%[11.4 µM]
Cc1ccccc1OCC(=O)OCC(=O)Nc1ccc(N2CCOCC2)cc1	5.1%	?	-3.3%	20.5%	-6.6%	-14.8%
COc1ccc(OC)c(NC(=O)CSc2nccn2Cc2ccco2)c1	7.9%	-36.3%	12.8%	-3.4%	50.1µM*	-33.0%
N#C[C@@H]1[C@@H]2C(=O)N(c3ccc4c(c3)OCCO4)C(=O)[C@@H]2C2c3ccccc3C=CN21 (stereo not given in full)	4.9%	-27.3%	-5.0%	nt	7.94µM*	nt
COC(=O)/C(=C/Nc1ccc(O)cc1)[N+](=O)[O-]	4.7%	-5.1%	-19.7%	9.8%	2µM*	?
COc1ccc(C2Nc3ccccc3C(=O)N2Cc2ccccc2C)cc1COc1ccc(NC(C)=O)cc1 (stereo not given)	-2.2%	nt	nt	nt	nt	?
CC(=O)Nc1ccc(NC(=O)Cn2c(=O)n(-c3ccc(C)cc3)c(=O)c3oc4ccccc4c32)cc1	0.0%	nt	-2.6%	17.3%	-1.9%	4.9%
Oc1ccc(CCC2CCCCN2Cc2nc(C3CC3)no2)cc1 (stereo not given)	1.2%	-13.3%	-2.4%	-5.8%	nt	-19.4%
Cc1cc(=O)[nH]c(N/N=C/c2ccco2)n1	3.6%	6.8%	?	44.3%	-33.2%[2.33 µM]	-17.4%
Cc1ccc(/C=C(/NC(=O)c2ccccc2)C(=O)NCCc2c[nH]c3ccccc23)o1	9.9%	?	-7.7%	-14.5%	44.7µM*	-33.6%
CC(C)Oc1ccc(CNC(=O)c2ccc3c(c2)nc2n3CCOC2)cc1	8.1%	3.8%	nt	27.3%[57 µM]	-2.4%[59 µM]	5.8%

Assay outcomes: PubChem, National Center for Advancing Translational Sciences (NCATS)
